# Assay results taken from article PMC11006913.
# Substitutions are numbered along the chain they refer to.
# Experiments:
# Experiment in all cases: PBM; 200 nM protein, PBS
# Conditions in all cases: dsDNA, one strand shown
# [1] = molecular target: NKX2-5 (Homo sapiens, UniProt P52952 125-210, R139K)
# [2] = molecular target: T1, VENTX (Homo sapiens, UniProt O95231 78-163, R121Q)
# T1 sequence: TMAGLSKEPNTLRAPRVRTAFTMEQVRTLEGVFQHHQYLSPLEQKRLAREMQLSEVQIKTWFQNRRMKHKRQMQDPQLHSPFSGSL
# [3] = molecular target: T2, VENTX (Homo sapiens, UniProt O95231 78-163)
# T2 sequence: T1 sequence with Q44R
# [4] = molecular target: ALX4 (Homo sapiens, UniProt Q9H161 200-286)
# Chain of ALX4 (Homo sapiens, UniProt Q9H161 200-286) (Q9H161 200-286): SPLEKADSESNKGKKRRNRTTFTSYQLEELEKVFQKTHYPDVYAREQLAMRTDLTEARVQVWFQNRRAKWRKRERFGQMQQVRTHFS
# [5] = molecular target: T3, VENTX (Homo sapiens, UniProt O95231 78-163, Y115F)
# T3 sequence: T1 sequence with Y38F, Q44R
# [6] = molecular target: ALX4 (Homo sapiens, UniProt Q9H161 200-286, Q225E)
# Chain of ALX4 (Homo sapiens, UniProt Q9H161 200-286, Q225E) (Q9H161 200-286 Q225E): as the sequence (Q9H161 200-286) above, with Q26E counted along it
# [7] = molecular target: ALX1 (Homo sapiens, UniProt Q15699 118-204, L144V)
# Chain of ALX1 (Homo sapiens, UniProt Q15699 118-204, L144V) (Q15699 118-204 L144V): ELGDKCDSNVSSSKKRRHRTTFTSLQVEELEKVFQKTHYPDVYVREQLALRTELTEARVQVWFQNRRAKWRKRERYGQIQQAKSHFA
# [8] = molecular target: ALX3 (Homo sapiens, UniProt O95076 139-225, N203Q)
# Chain of ALX3 (Homo sapiens, UniProt O95076 139-225, N203Q) (O95076 139-225 N203Q): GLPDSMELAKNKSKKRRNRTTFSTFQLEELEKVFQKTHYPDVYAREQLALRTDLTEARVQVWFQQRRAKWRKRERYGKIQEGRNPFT
# [9] = molecular target: PITX2 (Homo sapiens, UniProt Q99697 72-157)
# [10] = molecular target: ALX1 (Homo sapiens, UniProt Q15699 118-204, L144R)
# Chain of ALX1 (Homo sapiens, UniProt Q15699 118-204, L144R) (Q15699 118-204 L144R): as the sequence (Q15699 118-204 L144V) above, with V27R counted along it
# [11] = molecular target: ALX3 (Homo sapiens, UniProt O95076 139-225)
# Chain of ALX3 (Homo sapiens, UniProt O95076 139-225) (O95076 139-225): as the sequence (O95076 139-225 N203Q) above, with Q65N counted along it
# [12] = molecular target: ALX3 (Homo sapiens, UniProt O95076 139-225, L168Q)
# Chain of ALX3 (Homo sapiens, UniProt O95076 139-225, L168Q) (O95076 139-225 L168Q): as the sequence (O95076 139-225 N203Q) above, with L30Q, Q65N counted along it
# [13] = molecular target: ALX3 (Homo sapiens, UniProt O95076 139-225, L168V)
# Chain of ALX3 (Homo sapiens, UniProt O95076 139-225, L168V) (O95076 139-225 L168V): as the sequence (O95076 139-225 N203Q) above, with L30V, Q65N counted along it
# [14] = molecular target: ALX1 (Homo sapiens, UniProt Q15699 118-204)
# Chain of ALX1 (Homo sapiens, UniProt Q15699 118-204) (Q15699 118-204): as the sequence (Q15699 118-204 L144V) above, with V27L counted along it
# [15] = molecular target: ALX3 (Homo sapiens, UniProt O95076 139-225, N203S)
# Chain of ALX3 (Homo sapiens, UniProt O95076 139-225, N203S) (O95076 139-225 N203S): as the sequence (O95076 139-225 N203Q) above, with Q65S counted along it
# [16] = molecular target: NKX2-5 (Homo sapiens, UniProt P52952 125-210)
# Chain of NKX2-5 (Homo sapiens, UniProt P52952 125-210) (P52952 125-210): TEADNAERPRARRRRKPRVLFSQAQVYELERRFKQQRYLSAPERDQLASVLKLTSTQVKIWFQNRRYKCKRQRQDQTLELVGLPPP
# [17] = molecular target: HOXA7 (Homo sapiens, UniProt P31268 116-202)
# Chain of HOXA7 (Homo sapiens, UniProt P31268 116-202) (P31268 116-202): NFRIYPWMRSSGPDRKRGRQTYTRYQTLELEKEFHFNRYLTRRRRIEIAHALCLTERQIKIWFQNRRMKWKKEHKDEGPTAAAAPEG
# [18] = molecular target: T4, NKX2-6 (Homo sapiens, UniProt A6NCS4 118-204)
# T4 sequence: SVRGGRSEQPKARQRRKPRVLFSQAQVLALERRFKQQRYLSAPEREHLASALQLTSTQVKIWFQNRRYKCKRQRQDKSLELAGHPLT
# [19] = molecular target: T5, NKX2-6 (Homo sapiens, UniProt A6NCS4 118-204, F151L)
# T5 sequence: T4 sequence with F34L
# [20] = molecular target: HOXA7 (Homo sapiens, UniProt P31268 116-202, W177C)
# Chain of HOXA7 (Homo sapiens, UniProt P31268 116-202, W177C) (P31268 116-202 W177C): as the sequence (P31268 116-202) above, with W62C counted along it
# [21] = molecular target: NKX3-2 (Homo sapiens, UniProt P78367 192-278, P234S)
# Chain of NKX3-2 (Homo sapiens, UniProt P78367 192-278, P234S) (P78367 192-278 P234S): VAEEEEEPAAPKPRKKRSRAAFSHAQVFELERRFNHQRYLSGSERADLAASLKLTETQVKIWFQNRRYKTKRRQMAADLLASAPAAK
# [22] = molecular target: NKX3-2 (Homo sapiens, UniProt P78367 192-278)
# Chain of NKX3-2 (Homo sapiens, UniProt P78367 192-278) (P78367 192-278): as the sequence (P78367 192-278 P234S) above, with S43P counted along it
# [23] = molecular target: T6, NKX2-4 (Homo sapiens, UniProt Q9H2Z4 175-261, P217L)
# T6 sequence: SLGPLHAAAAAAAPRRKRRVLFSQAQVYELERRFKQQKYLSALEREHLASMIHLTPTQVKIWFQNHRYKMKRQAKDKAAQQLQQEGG
# [24] = molecular target: T7, NKX2-4 (Homo sapiens, UniProt Q9H2Z4 175-261, T231S)
# T7 sequence: T6 sequence with L43P, T57S
# [25] = molecular target: T8, NKX2-4 (Homo sapiens, UniProt Q9H2Z4 175-261)
# T8 sequence: T6 sequence with L43P
# [26] = molecular target: T9, NKX2-4 (Homo sapiens, UniProt Q9H2Z4 175-261, R246Q)
# T9 sequence: T6 sequence with L43P, R72Q
# [27] = molecular target: T10, NKX2-6 (Homo sapiens, UniProt A6NCS4 118-204, R150C)
# T10 sequence: T4 sequence with R33C
# [28] = molecular target: HOXA2 (Homo sapiens, UniProt O43364 129-215, R185T)
# Chain of HOXA2 (Homo sapiens, UniProt O43364 129-215, R185T) (O43364 129-215 R185T): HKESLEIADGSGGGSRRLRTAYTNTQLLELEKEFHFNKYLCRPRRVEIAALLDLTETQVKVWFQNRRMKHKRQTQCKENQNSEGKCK
# [29] = molecular target: HOXA2 (Homo sapiens, UniProt O43364 129-215, R185K)
# Chain of HOXA2 (Homo sapiens, UniProt O43364 129-215, R185K) (O43364 129-215 R185K): as the sequence (O43364 129-215 R185T) above, with T57K counted along it
# [30] = molecular target: VAX1 (Homo sapiens, UniProt Q5SQQ9 86-172)
# Chain of VAX1 (Homo sapiens, UniProt Q5SQQ9 86-172) (Q5SQQ9 86-172): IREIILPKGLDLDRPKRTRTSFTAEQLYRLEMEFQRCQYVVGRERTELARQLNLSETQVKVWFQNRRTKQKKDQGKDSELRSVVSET
# [31] = molecular target: VAX1 (Homo sapiens, UniProt Q5SQQ9 86-172, T142I)
# Chain of VAX1 (Homo sapiens, UniProt Q5SQQ9 86-172, T142I) (Q5SQQ9 86-172 T142I): as the sequence (Q5SQQ9 86-172) above, with T57I counted along it
# [32] = molecular target: HOXA2 (Homo sapiens, UniProt O43364 129-215, Y150S)
# Chain of HOXA2 (Homo sapiens, UniProt O43364 129-215, Y150S) (O43364 129-215 Y150S): as the sequence (O43364 129-215 R185T) above, with Y22S, T57R counted along it
# [33] = molecular target: HOXA2 (Homo sapiens, UniProt O43364 129-215)
# Chain of HOXA2 (Homo sapiens, UniProt O43364 129-215) (O43364 129-215): as the sequence (O43364 129-215 R185T) above, with T57R counted along it
# [34] = molecular target: VAX1 (Homo sapiens, UniProt Q5SQQ9 86-172, K157R)
# Chain of VAX1 (Homo sapiens, UniProt Q5SQQ9 86-172, K157R) (Q5SQQ9 86-172 K157R): as the sequence (Q5SQQ9 86-172) above, with K72R counted along it
# Chain of NKX2-5 (Homo sapiens, UniProt P52952 125-210, R139K) (P52952 125-210 R139K): as the sequence (P52952 125-210) above, with R15K counted along it
sequence,measurement,setting,value
CGGTCGGC,binding signal,[1],"8.67 upbm affinity estimate (log intensity, higher = more binding, comparable within an allelic series)"
same,binding signal,[2],"8.16 upbm affinity estimate (log intensity, higher = more binding, comparable within an allelic series)"
same,binding signal,[3],"8.35 upbm affinity estimate (log intensity, higher = more binding, comparable within an allelic series)"
same,binding signal,[4],"8.27 upbm affinity estimate (log intensity, higher = more binding, comparable within an allelic series)"
same,binding signal,[5],"8.29 upbm affinity estimate (log intensity, higher = more binding, comparable within an allelic series)"
same,binding signal,[6],"7.99 upbm affinity estimate (log intensity, higher = more binding, comparable within an allelic series)"
same,binding signal,[7],"6.28 upbm affinity estimate (log intensity, higher = more binding, comparable within an allelic series)"
same,binding signal,[8],"7.66 upbm affinity estimate (log intensity, higher = more binding, comparable within an allelic series)"
same,binding signal,[9],"7.99 upbm affinity estimate (log intensity, higher = more binding, comparable within an allelic series)"
same,binding signal,[10],"6.31 upbm affinity estimate (log intensity, higher = more binding, comparable within an allelic series)"
same,binding signal,[11],"7.68 upbm affinity estimate (log intensity, higher = more binding, comparable within an allelic series)"
same,binding signal,[12],"7.79 upbm affinity estimate (log intensity, higher = more binding, comparable within an allelic series)"
same,binding signal,[13],"7.75 upbm affinity estimate (log intensity, higher = more binding, comparable within an allelic series)"
same,binding signal,[14],"6.46 upbm affinity estimate (log intensity, higher = more binding, comparable within an allelic series)"
same,binding signal,[15],"7.69 upbm affinity estimate (log intensity, higher = more binding, comparable within an allelic series)"
same,binding signal,[16],"8.65 upbm affinity estimate (log intensity, higher = more binding, comparable within an allelic series)"
CCGACGCC,binding signal,[1],"8.82 upbm affinity estimate (log intensity, higher = more binding, comparable within an allelic series)"
same,binding signal,[2],"8.14 upbm affinity estimate (log intensity, higher = more binding, comparable within an allelic series)"
same,binding signal,[3],"8.37 upbm affinity estimate (log intensity, higher = more binding, comparable within an allelic series)"
same,binding signal,[17],"8.58 upbm affinity estimate (log intensity, higher = more binding, comparable within an allelic series)"
same,binding signal,[5],"8.23 upbm affinity estimate (log intensity, higher = more binding, comparable within an allelic series)"
same,binding signal,[18],"8.94 upbm affinity estimate (log intensity, higher = more binding, comparable within an allelic series)"
same,binding signal,[19],"9.35 upbm affinity estimate (log intensity, higher = more binding, comparable within an allelic series)"
same,binding signal,[20],"8.45 upbm affinity estimate (log intensity, higher = more binding, comparable within an allelic series)"
same,binding signal,[21],"10.5 upbm affinity estimate (log intensity, higher = more binding, comparable within an allelic series)"
same,binding signal,[16],"8.73 upbm affinity estimate (log intensity, higher = more binding, comparable within an allelic series)"
same,binding signal,[22],"10.5 upbm affinity estimate (log intensity, higher = more binding, comparable within an allelic series)"
CTCTTAAG,binding signal,[1],"12.3 upbm affinity estimate (log intensity, higher = more binding, comparable within an allelic series)"
same,binding signal,[23],"12.5 upbm affinity estimate (log intensity, higher = more binding, comparable within an allelic series)"
same,binding signal,[24],"12.7 upbm affinity estimate (log intensity, higher = more binding, comparable within an allelic series)"
same,binding signal,[25],"12.3 upbm affinity estimate (log intensity, higher = more binding, comparable within an allelic series)"
same,binding signal,[18],"13.5 upbm affinity estimate (log intensity, higher = more binding, comparable within an allelic series)"
same,binding signal,[26],"12.9 upbm affinity estimate (log intensity, higher = more binding, comparable within an allelic series)"
same,binding signal,[19],"10.6 upbm affinity estimate (log intensity, higher = more binding, comparable within an allelic series)"
same,binding signal,[16],"12.3 upbm affinity estimate (log intensity, higher = more binding, comparable within an allelic series)"
TCAAGTGA,binding signal,[1],"12.5 upbm affinity estimate (log intensity, higher = more binding, comparable within an allelic series)"
same,binding signal,[23],"12.5 upbm affinity estimate (log intensity, higher = more binding, comparable within an allelic series)"
same,binding signal,[24],"13 upbm affinity estimate (log intensity, higher = more binding, comparable within an allelic series)"
same,binding signal,[25],"12.4 upbm affinity estimate (log intensity, higher = more binding, comparable within an allelic series)"
same,binding signal,[27],"11.7 upbm affinity estimate (log intensity, higher = more binding, comparable within an allelic series)"
same,binding signal,[18],"13.5 upbm affinity estimate (log intensity, higher = more binding, comparable within an allelic series)"
same,binding signal,[26],"13.1 upbm affinity estimate (log intensity, higher = more binding, comparable within an allelic series)"
same,binding signal,[19],"10.5 upbm affinity estimate (log intensity, higher = more binding, comparable within an allelic series)"
same,binding signal,[16],"12.4 upbm affinity estimate (log intensity, higher = more binding, comparable within an allelic series)"
GCGACGCC,binding signal,[1],"8.87 upbm affinity estimate (log intensity, higher = more binding, comparable within an allelic series)"
same,binding signal,[2],"8.02 upbm affinity estimate (log intensity, higher = more binding, comparable within an allelic series)"
same,binding signal,[3],"8.21 upbm affinity estimate (log intensity, higher = more binding, comparable within an allelic series)"
same,binding signal,[5],"8.16 upbm affinity estimate (log intensity, higher = more binding, comparable within an allelic series)"
same,binding signal,[28],"7.22 upbm affinity estimate (log intensity, higher = more binding, comparable within an allelic series)"
same,binding signal,[29],"10.4 upbm affinity estimate (log intensity, higher = more binding, comparable within an allelic series)"
same,binding signal,[30],"7.12 upbm affinity estimate (log intensity, higher = more binding, comparable within an allelic series)"
same,binding signal,[31],"7.24 upbm affinity estimate (log intensity, higher = more binding, comparable within an allelic series)"
same,binding signal,[32],"10.6 upbm affinity estimate (log intensity, higher = more binding, comparable within an allelic series)"
same,binding signal,[33],"7.31 upbm affinity estimate (log intensity, higher = more binding, comparable within an allelic series)"
same,binding signal,[34],"7.22 upbm affinity estimate (log intensity, higher = more binding, comparable within an allelic series)"
same,binding signal,[16],"8.83 upbm affinity estimate (log intensity, higher = more binding, comparable within an allelic series)"
TACTTGAA,binding signal,[1],"12.6 upbm affinity estimate (log intensity, higher = more binding, comparable within an allelic series)"
same,binding signal,[23],"12.7 upbm affinity estimate (log intensity, higher = more binding, comparable within an allelic series)"
same,binding signal,[24],"13.2 upbm affinity estimate (log intensity, higher = more binding, comparable within an allelic series)"
same,binding signal,[25],"12.6 upbm affinity estimate (log intensity, higher = more binding, comparable within an allelic series)"
same,binding signal,[27],"11.6 upbm affinity estimate (log intensity, higher = more binding, comparable within an allelic series)"
same,binding signal,[18],"13.4 upbm affinity estimate (log intensity, higher = more binding, comparable within an allelic series)"
same,binding signal,[26],"13.3 upbm affinity estimate (log intensity, higher = more binding, comparable within an allelic series)"
same,binding signal,[19],"10.8 upbm affinity estimate (log intensity, higher = more binding, comparable within an allelic series)"
same,binding signal,[16],"12.5 upbm affinity estimate (log intensity, higher = more binding, comparable within an allelic series)"
GTACTTCA,binding signal,[1],"12.5 upbm affinity estimate (log intensity, higher = more binding, comparable within an allelic series)"
same,binding signal,[23],"12.7 upbm affinity estimate (log intensity, higher = more binding, comparable within an allelic series)"
same,binding signal,[24],"13.1 upbm affinity estimate (log intensity, higher = more binding, comparable within an allelic series)"
same,binding signal,[25],"12.6 upbm affinity estimate (log intensity, higher = more binding, comparable within an allelic series)"
same,binding signal,[27],"11.7 upbm affinity estimate (log intensity, higher = more binding, comparable within an allelic series)"
same,binding signal,[18],"13.4 upbm affinity estimate (log intensity, higher = more binding, comparable within an allelic series)"
same,binding signal,[26],"13.2 upbm affinity estimate (log intensity, higher = more binding, comparable within an allelic series)"
same,binding signal,[19],"10.8 upbm affinity estimate (log intensity, higher = more binding, comparable within an allelic series)"
same,binding signal,[16],"12.4 upbm affinity estimate (log intensity, higher = more binding, comparable within an allelic series)"
